# PMC7862700, “An all-to-all approach to the identification of sequence-specific readers for epigenetic DNA modifications on cytosine”
# Legend:
# Assay in all cases: DAPPL (digital affinity profiling via proximity ligation, sequencing); 10 mM Tris-HCl pH 7.5, 50 mM NaCl, 1 mM DTT, 4% glycerol, room temperature, 30 min; GST-TFs on glutathione beads, 16-mer random dsDNA library, 0.1% formaldehyde crosslink after washing; high values mean tight binding
# [1] = target: T1, FLI1 (Homo sapiens, UniProt Q01543 1-452); settings: protein: recombinant; tags: N-terminal GST; dsDNA, one strand shown
# T1 sequence: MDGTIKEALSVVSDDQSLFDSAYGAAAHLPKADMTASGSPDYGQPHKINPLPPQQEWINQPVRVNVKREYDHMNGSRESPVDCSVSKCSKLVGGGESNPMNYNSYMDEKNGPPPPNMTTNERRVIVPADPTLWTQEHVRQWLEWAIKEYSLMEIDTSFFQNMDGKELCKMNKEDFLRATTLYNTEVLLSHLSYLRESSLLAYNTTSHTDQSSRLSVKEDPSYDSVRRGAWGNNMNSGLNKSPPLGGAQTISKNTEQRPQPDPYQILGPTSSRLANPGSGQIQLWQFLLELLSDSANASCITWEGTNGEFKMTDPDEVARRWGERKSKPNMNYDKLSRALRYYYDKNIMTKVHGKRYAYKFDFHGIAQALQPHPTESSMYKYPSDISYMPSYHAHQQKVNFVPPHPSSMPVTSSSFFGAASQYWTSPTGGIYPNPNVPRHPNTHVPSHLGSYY
# How it was run: (§1)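 After expression in yeast as GST fusions, human transcription factors were bound to glutathione beads, DNA-barcoded and mixed with a tag-only sample. The pools were incubated with 200 nmole of a 16-mer random double-stranded DNA library in Tris/NaCl/DTT/glycerol buffer (30 min, room temperature), washed and crosslinked with 0.1% formaldehyde. Proximity ligation with BsaI/T4 ligase ran for 1 h at 37 °C, before PCR amplification and sequencing on an Illumina NextSeq500. Binding signal is a hexamer's read frequency for a factor divided by its frequency for the tag-only sample.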
# [2] = target: T2, ELK1 (Homo sapiens, UniProt P19419 1-428); settings: protein: recombinant; tags: N-terminal GST; dsDNA, one strand shown
# T2 sequence: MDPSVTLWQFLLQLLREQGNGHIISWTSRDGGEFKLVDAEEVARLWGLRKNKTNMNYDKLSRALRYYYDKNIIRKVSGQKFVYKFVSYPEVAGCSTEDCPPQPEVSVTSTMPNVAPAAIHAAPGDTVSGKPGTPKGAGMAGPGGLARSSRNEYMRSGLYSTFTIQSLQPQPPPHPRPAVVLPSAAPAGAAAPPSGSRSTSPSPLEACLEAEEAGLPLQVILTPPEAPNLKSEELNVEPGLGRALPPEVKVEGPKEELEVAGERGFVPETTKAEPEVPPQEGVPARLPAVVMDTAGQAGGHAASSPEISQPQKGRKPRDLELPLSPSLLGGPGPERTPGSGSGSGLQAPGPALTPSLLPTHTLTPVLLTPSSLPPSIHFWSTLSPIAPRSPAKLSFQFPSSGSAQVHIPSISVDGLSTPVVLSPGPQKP
# How it was run: as §1
# [3] = target: T3, GABPA (Homo sapiens, UniProt Q06546 1-454); settings: protein: recombinant; tags: N-terminal GST; dsDNA, one strand shown
# T3 sequence: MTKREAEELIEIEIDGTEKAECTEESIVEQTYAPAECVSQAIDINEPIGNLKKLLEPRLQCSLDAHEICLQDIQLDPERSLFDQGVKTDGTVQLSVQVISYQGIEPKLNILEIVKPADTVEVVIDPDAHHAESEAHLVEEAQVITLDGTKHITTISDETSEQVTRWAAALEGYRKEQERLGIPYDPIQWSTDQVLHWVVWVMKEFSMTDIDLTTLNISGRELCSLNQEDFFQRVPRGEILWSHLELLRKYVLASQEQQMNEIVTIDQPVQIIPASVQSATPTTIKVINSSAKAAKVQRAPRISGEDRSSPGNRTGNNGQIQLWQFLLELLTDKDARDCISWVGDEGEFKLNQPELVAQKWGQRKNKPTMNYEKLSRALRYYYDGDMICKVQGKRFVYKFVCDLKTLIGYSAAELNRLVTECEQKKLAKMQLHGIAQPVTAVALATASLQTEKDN
# How it was run: as §1
# [4] = target: T4, ERG (Homo sapiens, UniProt P11308 1-479); settings: protein: recombinant; tags: N-terminal GST; dsDNA, one strand shown
# T4 sequence: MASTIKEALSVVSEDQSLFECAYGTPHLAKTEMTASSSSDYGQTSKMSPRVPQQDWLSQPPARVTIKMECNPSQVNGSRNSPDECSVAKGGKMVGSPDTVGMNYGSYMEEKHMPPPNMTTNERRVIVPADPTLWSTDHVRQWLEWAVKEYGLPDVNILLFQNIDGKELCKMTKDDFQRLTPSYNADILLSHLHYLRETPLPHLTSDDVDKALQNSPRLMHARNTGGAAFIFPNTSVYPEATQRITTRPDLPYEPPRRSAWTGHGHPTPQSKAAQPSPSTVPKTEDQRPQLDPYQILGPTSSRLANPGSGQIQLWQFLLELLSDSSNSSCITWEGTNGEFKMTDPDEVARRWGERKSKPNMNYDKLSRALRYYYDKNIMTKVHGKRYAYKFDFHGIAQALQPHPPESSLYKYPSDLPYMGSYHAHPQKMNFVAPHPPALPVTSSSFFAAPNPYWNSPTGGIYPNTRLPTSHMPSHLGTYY
# How it was run: as §1
# [5] = target: ELF1 (Homo sapiens, UniProt P32519 1-619); settings: protein: recombinant; tags: N-terminal GST; dsDNA, one strand shown
# How it was run: as §1
# [6] = target: T5, EHF (Homo sapiens, UniProt Q9NZC4 1-300); settings: protein: recombinant; tags: N-terminal GST; dsDNA, one strand shown
# T5 sequence: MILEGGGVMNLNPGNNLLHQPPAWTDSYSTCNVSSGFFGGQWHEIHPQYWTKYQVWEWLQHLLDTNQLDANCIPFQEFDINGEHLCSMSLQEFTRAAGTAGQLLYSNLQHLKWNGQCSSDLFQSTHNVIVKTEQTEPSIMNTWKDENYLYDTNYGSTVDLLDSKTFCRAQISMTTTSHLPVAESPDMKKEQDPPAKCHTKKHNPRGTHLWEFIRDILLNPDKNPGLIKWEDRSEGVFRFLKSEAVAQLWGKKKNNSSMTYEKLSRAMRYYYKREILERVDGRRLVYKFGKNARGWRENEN
# How it was run: as §1
# [7] = target: SPI1 (Homo sapiens, UniProt P17947 1-270); settings: protein: recombinant; tags: N-terminal GST; dsDNA, one strand shown
# How it was run: as §1
# [8] = target: SPIB (Homo sapiens, UniProt Q01892 1-262); settings: protein: recombinant; tags: N-terminal GST; dsDNA, one strand shown
# How it was run: as §1
# [9] = target: T6, ELK3 (Homo sapiens, UniProt P41970 1-407); settings: protein: recombinant; tags: N-terminal GST; dsDNA, one strand shown
# T6 sequence: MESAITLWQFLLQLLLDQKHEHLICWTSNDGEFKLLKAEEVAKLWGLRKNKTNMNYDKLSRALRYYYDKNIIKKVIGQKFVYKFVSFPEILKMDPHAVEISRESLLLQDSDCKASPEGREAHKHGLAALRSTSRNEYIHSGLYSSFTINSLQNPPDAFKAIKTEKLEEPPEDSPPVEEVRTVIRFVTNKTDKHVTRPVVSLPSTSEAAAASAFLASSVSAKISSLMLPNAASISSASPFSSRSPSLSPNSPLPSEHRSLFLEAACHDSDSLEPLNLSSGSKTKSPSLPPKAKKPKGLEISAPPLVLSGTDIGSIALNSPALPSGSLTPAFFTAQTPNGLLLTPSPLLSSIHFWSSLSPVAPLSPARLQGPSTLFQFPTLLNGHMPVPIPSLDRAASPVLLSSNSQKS
# How it was run: as §1
# [10] = target: T7, FEV (Homo sapiens, UniProt Q99581 1-238); settings: protein: recombinant; tags: N-terminal GST; dsDNA, one strand shown
# T7 sequence: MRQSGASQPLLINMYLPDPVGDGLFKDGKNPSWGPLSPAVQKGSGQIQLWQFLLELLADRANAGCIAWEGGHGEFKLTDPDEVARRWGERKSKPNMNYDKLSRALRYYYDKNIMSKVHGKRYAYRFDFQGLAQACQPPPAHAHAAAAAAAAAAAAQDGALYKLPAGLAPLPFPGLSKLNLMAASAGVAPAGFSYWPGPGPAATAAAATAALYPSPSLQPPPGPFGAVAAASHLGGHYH
# How it was run: as §1
# [11] = target: ETV5 (Homo sapiens, UniProt P41161 1-510); settings: protein: recombinant; tags: N-terminal GST; dsDNA, one strand shown
# How it was run: as §1
# [12] = target: HSF1 (Homo sapiens, UniProt Q00613 1-529); settings: protein: recombinant; tags: N-terminal GST; chain copies: 3; dsDNA, one strand shown
# How it was run: as §1
# [13] = target: T8, SPIC (Homo sapiens, UniProt Q8N5J4 1-248); settings: protein: recombinant; tags: N-terminal GST; dsDNA, one strand shown
# T8 sequence: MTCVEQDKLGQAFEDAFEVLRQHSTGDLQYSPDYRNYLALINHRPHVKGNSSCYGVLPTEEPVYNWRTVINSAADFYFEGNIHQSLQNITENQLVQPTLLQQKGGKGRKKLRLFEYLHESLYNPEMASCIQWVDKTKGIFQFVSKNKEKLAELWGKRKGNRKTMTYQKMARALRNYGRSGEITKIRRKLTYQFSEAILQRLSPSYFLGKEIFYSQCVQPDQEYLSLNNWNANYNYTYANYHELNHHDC
# How it was run: as §1
# [14] = target: ELF4 (Homo sapiens, UniProt Q99607 1-663); settings: protein: recombinant; tags: N-terminal GST; dsDNA, one strand shown
# How it was run: as §1
# [15] = target: T9, ELK4 (Homo sapiens, UniProt P28324-2 1-405); settings: protein: recombinant; tags: N-terminal GST; dsDNA, one strand shown
# T9 sequence: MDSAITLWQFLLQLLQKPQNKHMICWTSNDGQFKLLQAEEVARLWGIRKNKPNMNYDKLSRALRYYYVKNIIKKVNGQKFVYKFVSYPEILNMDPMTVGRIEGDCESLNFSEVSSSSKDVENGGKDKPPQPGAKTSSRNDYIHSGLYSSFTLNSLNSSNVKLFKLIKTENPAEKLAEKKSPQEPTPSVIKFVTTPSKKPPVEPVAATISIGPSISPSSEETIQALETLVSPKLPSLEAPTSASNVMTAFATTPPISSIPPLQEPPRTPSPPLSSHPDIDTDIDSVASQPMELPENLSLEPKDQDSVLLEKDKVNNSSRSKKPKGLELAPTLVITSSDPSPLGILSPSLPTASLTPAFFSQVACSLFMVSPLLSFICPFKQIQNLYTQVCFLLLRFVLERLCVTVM
# How it was run: as §1
# [16] = target: T10, ETV2 (Homo sapiens, UniProt O00321 1-342); settings: protein: recombinant; tags: N-terminal GST; dsDNA, one strand shown
# T10 sequence: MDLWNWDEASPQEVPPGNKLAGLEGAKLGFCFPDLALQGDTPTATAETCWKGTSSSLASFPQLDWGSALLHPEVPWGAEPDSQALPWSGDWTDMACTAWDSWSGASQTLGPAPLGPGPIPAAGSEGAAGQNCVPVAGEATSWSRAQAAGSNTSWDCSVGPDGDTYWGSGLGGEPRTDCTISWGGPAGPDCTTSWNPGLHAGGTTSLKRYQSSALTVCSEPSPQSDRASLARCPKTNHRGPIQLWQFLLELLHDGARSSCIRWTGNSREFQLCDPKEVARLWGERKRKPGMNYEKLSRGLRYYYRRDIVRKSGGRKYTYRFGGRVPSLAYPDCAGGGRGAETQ
# How it was run: as §1
# [17] = target: T11, ELF3 (Homo sapiens, UniProt P78545 1-371); settings: protein: recombinant; tags: N-terminal GST; dsDNA, one strand shown
# T11 sequence: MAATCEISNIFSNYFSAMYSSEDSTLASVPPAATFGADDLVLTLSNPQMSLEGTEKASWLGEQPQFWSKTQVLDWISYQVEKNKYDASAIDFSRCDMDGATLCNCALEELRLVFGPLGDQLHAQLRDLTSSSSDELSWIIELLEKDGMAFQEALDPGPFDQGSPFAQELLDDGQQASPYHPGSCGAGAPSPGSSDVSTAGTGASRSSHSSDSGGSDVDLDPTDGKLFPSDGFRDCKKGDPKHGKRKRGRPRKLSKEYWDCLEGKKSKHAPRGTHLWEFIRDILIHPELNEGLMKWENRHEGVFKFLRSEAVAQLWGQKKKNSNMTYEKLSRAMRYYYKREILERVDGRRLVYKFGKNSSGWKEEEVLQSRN
# How it was run: as §1
# [18] = target: CRX (Homo sapiens, UniProt O43186 1-299); settings: protein: recombinant; tags: N-terminal GST; dsDNA, one strand shown
# How it was run: as §1
# [19] = target: ETV1 (Homo sapiens, UniProt P50549 1-477); settings: protein: recombinant; tags: N-terminal GST; dsDNA, one strand shown
# How it was run: as §1
# Chain of ELF4 (Q99607 whole entry): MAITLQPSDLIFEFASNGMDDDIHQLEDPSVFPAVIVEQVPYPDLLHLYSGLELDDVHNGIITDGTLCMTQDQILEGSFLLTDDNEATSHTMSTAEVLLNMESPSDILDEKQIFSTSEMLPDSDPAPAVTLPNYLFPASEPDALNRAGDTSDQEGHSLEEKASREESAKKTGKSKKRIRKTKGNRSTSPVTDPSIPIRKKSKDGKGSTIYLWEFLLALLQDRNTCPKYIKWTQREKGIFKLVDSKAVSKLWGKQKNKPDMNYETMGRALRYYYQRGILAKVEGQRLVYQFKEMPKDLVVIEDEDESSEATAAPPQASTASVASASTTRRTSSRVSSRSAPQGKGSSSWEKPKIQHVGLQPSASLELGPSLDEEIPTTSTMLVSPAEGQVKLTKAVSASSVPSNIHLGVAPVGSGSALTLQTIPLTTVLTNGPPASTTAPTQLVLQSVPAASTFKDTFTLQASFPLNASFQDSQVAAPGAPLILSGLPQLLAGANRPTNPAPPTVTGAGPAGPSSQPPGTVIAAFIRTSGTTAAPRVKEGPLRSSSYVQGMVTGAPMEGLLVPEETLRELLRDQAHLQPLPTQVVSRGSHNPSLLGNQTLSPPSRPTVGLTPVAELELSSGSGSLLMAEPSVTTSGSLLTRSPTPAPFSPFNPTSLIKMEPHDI
# Chain of ETV1 (P50549 whole entry): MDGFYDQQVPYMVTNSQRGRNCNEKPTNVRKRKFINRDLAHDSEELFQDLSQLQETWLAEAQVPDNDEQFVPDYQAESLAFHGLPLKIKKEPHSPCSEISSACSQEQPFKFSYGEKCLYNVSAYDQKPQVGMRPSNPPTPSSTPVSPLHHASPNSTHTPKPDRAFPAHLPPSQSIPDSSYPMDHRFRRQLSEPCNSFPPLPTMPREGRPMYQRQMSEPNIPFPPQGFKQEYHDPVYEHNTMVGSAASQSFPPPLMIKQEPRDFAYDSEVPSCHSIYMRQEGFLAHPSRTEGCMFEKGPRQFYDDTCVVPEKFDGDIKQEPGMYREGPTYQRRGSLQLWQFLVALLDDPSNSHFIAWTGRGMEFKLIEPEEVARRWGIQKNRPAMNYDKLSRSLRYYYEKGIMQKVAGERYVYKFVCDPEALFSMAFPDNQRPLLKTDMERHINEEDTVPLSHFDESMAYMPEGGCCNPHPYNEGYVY
# Chain of ETV5 (P41161 whole entry): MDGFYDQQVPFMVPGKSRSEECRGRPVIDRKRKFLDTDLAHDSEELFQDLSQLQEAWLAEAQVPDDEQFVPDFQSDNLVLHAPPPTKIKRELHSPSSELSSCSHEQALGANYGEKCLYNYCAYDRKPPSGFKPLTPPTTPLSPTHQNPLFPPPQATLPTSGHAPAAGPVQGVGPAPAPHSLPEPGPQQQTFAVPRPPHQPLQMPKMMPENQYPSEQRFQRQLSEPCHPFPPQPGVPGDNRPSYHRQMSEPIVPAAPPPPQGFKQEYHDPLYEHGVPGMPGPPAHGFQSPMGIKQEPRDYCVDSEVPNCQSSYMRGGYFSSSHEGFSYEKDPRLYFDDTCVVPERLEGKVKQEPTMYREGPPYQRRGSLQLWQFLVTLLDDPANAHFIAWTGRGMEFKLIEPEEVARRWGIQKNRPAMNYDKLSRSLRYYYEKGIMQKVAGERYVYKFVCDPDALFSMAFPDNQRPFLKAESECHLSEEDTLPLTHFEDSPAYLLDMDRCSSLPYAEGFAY
# Chain of ELF1 (P32519 whole entry): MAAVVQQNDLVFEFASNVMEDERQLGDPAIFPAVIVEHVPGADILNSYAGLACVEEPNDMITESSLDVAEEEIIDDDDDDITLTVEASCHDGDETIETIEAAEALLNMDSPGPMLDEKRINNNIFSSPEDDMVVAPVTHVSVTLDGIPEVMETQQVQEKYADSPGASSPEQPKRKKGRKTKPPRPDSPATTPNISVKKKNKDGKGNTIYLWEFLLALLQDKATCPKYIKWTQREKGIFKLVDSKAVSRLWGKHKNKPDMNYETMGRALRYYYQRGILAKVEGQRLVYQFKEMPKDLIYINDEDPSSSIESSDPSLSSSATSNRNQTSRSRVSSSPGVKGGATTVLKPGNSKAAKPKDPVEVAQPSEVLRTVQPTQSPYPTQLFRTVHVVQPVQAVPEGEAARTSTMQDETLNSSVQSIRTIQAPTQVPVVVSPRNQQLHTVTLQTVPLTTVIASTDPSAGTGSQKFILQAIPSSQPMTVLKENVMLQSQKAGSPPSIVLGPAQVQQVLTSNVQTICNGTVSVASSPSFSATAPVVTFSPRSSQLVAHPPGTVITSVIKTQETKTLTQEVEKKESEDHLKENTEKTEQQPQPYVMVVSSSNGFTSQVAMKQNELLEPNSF
# Chain of HSF1 (Q00613 whole entry): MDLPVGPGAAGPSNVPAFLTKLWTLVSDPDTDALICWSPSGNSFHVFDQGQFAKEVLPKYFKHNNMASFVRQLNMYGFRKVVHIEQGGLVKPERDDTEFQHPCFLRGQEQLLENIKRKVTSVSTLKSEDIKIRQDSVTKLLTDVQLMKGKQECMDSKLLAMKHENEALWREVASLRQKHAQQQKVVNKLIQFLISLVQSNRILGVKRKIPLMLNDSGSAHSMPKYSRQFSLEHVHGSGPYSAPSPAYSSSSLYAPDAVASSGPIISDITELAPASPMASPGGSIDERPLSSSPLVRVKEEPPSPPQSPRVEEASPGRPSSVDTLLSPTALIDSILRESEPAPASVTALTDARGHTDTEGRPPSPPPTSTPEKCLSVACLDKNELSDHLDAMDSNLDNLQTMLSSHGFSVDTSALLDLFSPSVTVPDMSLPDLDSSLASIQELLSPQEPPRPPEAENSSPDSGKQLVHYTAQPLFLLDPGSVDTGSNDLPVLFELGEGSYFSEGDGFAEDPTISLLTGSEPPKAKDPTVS
# Chain of SPIB (Q01892 whole entry): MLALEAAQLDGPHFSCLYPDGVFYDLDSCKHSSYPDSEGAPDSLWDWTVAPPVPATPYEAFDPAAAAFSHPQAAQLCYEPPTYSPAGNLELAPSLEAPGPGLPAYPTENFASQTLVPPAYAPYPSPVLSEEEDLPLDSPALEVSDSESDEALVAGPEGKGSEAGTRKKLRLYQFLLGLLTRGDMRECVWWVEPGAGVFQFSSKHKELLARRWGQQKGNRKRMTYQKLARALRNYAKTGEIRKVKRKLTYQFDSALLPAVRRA
# Chain of CRX (O43186 whole entry): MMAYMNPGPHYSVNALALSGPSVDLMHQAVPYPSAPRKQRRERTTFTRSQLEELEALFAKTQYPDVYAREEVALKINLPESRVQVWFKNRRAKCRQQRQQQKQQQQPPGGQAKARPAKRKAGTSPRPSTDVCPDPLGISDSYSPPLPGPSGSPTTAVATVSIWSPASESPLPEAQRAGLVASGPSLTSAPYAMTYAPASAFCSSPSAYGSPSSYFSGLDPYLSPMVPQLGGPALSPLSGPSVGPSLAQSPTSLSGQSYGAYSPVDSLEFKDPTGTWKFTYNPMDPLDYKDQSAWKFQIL
sequence,measurement,setting,value
TTATAA,binding signal,[1],"1.21 fold enrichment (6-mer frequency, TF over GST control)"
same,binding signal,[2],"1.16 fold enrichment (6-mer frequency, TF over GST control)"
same,binding signal,[3],"1.15 fold enrichment (6-mer frequency, TF over GST control)"
same,binding signal,[4],"1.14 fold enrichment (6-mer frequency, TF over GST control)"
same,binding signal,[5],"1.14 fold enrichment (6-mer frequency, TF over GST control)"
same,binding signal,[6],"1.16 fold enrichment (6-mer frequency, TF over GST control)"
same,binding signal,[7],"1.16 fold enrichment (6-mer frequency, TF over GST control)"
same,binding signal,[8],"1.2 fold enrichment (6-mer frequency, TF over GST control)"
same,binding signal,[9],"1.33 fold enrichment (6-mer frequency, TF over GST control)"
same,binding signal,[10],"1.16 fold enrichment (6-mer frequency, TF over GST control)"
same,binding signal,[11],"1.13 fold enrichment (6-mer frequency, TF over GST control)"
same,binding signal,[12],"1.79 fold enrichment (6-mer frequency, TF over GST control)"
same,binding signal,[13],"1.2 fold enrichment (6-mer frequency, TF over GST control)"
same,binding signal,[14],"1.11 fold enrichment (6-mer frequency, TF over GST control)"
same,binding signal,[15],"1.14 fold enrichment (6-mer frequency, TF over GST control)"
same,binding signal,[16],"1.12 fold enrichment (6-mer frequency, TF over GST control)"
same,binding signal,[17],"1.32 fold enrichment (6-mer frequency, TF over GST control)"
same,binding signal,[18],"2.9 fold enrichment (6-mer frequency, TF over GST control)"
same,binding signal,[19],"1.13 fold enrichment (6-mer frequency, TF over GST control)"
